# Data reported in PMC7862700, “An all-to-all approach to the identification of sequence-specific readers for epigenetic DNA modifications on cytosine”.
# Legend:
# Assay in all cases: DAPPL (digital affinity profiling via proximity ligation, sequencing); 10 mM Tris-HCl pH 7.5, 50 mM NaCl, 1 mM DTT, 4% glycerol, room temperature, 30 min; GST-TFs on glutathione beads, 16-mer random dsDNA library, 0.1% formaldehyde crosslink after washing; high values mean tight binding
# FLI1 = target: T1, FLI1 (Homo sapiens, UniProt Q01543 1-452); details: protein: recombinant; tags: N-terminal GST; dsDNA, one strand shown
# T1 sequence: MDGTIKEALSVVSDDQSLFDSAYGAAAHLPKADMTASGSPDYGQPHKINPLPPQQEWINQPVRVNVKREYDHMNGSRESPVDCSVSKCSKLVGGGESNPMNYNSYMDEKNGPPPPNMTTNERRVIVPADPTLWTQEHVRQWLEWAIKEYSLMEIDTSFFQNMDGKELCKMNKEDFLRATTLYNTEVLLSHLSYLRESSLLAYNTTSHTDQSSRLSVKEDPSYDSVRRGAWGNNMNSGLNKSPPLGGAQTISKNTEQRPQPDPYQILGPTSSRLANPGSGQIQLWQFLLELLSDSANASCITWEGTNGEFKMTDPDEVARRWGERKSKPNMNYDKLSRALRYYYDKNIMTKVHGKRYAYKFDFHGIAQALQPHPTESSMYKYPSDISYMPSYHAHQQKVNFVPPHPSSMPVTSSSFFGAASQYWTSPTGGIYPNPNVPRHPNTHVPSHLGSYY
# Summary of the method: (§1)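 Sequencing on an Illumina NextSeq500 followed washing, crosslinking with 0.1% formaldehyde, proximity ligation (BsaI/T4 ligase, 1 h, 37 °C) and PCR amplification of pools that had been incubated for 30 min at room temperature with 200 nmole of a random double-stranded 16-mer DNA library in Tris/NaCl/DTT/glycerol buffer. Each pool held DNA-barcoded human transcription factors, expressed in yeast as GST fusions and captured on glutathione beads, plus a tag-only sample. Binding signal is a hexamer's read frequency for a factor divided by its frequency in the tag-only sample.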
# ELK1 = target: T2, ELK1 (Homo sapiens, UniProt P19419 1-428); details: protein: recombinant; tags: N-terminal GST; dsDNA, one strand shown
# T2 sequence: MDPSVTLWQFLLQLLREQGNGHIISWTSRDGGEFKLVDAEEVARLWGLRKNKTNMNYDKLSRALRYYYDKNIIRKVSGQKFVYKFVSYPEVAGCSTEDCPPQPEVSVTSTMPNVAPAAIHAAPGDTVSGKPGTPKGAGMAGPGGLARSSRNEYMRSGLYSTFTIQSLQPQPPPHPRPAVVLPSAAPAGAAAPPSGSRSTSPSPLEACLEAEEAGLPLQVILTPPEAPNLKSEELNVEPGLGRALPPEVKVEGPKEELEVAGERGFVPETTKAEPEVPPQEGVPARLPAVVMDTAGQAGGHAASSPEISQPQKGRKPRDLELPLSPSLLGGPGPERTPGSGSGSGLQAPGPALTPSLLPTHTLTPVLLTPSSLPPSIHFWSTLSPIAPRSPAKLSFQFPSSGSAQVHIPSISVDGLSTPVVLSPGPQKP
# Summary of the method: as §1
# ELK3 = target: T3, ELK3 (Homo sapiens, UniProt P41970 1-407); details: protein: recombinant; tags: N-terminal GST; dsDNA, one strand shown
# T3 sequence: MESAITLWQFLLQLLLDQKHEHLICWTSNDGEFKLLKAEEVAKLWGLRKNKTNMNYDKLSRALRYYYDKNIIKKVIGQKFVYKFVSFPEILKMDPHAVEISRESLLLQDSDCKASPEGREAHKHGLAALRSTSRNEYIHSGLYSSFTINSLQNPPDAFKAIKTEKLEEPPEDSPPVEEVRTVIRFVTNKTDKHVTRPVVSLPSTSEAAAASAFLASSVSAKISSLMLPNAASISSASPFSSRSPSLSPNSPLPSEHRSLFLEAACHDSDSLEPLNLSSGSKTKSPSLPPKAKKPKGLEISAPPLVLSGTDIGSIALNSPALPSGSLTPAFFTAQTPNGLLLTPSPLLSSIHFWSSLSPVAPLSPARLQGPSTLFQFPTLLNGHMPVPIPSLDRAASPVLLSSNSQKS
# Summary of the method: as §1
# HSF1 = HSF1 (Homo sapiens, UniProt Q00613 1-529); details: protein: recombinant; tags: N-terminal GST; chain copies: 3; dsDNA, one strand shown
# Chain of HSF1 (Q00613 whole entry): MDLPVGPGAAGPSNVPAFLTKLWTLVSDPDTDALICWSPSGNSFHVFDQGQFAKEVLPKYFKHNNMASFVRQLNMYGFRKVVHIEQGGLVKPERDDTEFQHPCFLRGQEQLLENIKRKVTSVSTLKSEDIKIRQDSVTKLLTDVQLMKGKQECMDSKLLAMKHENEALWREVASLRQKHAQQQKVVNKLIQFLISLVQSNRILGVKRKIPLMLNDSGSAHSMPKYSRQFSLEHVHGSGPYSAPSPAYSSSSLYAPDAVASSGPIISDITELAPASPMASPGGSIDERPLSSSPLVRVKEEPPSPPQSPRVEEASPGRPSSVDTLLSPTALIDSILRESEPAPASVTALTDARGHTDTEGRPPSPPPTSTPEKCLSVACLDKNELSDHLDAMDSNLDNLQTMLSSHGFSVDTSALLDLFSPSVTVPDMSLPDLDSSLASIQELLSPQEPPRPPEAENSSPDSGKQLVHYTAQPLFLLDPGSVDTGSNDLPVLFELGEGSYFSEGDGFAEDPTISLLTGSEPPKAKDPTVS
# Summary of the method: as §1
# ETV2 = target: T4, ETV2 (Homo sapiens, UniProt O00321 1-342); details: protein: recombinant; tags: N-terminal GST; dsDNA, one strand shown
# T4 sequence: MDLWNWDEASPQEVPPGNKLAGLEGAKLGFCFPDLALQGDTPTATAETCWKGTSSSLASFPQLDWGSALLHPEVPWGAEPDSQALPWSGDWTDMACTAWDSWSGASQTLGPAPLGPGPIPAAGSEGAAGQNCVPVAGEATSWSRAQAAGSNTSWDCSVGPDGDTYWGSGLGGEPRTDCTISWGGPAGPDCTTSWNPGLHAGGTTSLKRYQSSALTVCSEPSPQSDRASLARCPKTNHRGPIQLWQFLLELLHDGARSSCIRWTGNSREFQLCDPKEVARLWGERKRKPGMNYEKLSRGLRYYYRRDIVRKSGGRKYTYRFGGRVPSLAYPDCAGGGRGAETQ
# Summary of the method: as §1
# ELF3 = target: T5, ELF3 (Homo sapiens, UniProt P78545 1-371); details: protein: recombinant; tags: N-terminal GST; dsDNA, one strand shown
# T5 sequence: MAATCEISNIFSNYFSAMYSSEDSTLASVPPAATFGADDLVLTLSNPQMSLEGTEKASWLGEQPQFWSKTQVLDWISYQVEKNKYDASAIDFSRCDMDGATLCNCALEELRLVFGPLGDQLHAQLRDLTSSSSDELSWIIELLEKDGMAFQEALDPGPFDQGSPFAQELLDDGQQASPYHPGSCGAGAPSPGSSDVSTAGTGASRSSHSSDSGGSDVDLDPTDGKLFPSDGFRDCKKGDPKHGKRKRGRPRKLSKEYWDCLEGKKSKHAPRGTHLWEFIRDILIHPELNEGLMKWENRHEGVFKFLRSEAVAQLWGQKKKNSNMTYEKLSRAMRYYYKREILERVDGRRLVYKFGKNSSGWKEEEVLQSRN
# Summary of the method: as §1
# CRX = CRX (Homo sapiens, UniProt O43186 1-299); details: protein: recombinant; tags: N-terminal GST; dsDNA, one strand shown
# Chain of CRX (O43186 whole entry): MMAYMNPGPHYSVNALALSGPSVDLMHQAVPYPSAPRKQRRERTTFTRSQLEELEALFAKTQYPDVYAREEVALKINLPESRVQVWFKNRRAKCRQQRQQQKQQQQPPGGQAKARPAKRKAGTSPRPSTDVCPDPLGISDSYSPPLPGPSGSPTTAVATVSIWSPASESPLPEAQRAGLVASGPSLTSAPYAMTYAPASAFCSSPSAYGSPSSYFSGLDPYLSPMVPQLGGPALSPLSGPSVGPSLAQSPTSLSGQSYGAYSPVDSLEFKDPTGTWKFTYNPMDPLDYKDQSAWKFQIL
# Summary of the method: as §1
# ETV3L = target: T6, ETV3L (Homo sapiens, UniProt Q6ZN32 1-361); details: protein: recombinant; tags: N-terminal GST; dsDNA, one strand shown
# T6 sequence: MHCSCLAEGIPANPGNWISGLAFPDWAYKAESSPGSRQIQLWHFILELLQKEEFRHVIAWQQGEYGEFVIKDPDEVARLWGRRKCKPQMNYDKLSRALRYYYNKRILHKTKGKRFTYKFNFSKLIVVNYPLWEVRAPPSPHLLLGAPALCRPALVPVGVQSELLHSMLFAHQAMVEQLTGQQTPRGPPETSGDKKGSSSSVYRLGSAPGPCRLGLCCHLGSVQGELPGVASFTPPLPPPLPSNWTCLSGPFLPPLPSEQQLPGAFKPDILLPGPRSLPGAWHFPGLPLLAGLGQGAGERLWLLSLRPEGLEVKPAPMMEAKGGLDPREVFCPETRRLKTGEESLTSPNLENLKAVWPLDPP
# Summary of the method: as §1
sequence,measurement,setting,value
CGCTAA,binding signal,FLI1,"1.01 fold enrichment (6-mer frequency, TF over GST control)"
same,binding signal,ELK1,"1.05 fold enrichment (6-mer frequency, TF over GST control)"
same,binding signal,ELK3,"1 fold enrichment (6-mer frequency, TF over GST control)"
same,binding signal,HSF1,"1.09 fold enrichment (6-mer frequency, TF over GST control)"
same,binding signal,ETV2,"1.09 fold enrichment (6-mer frequency, TF over GST control)"
same,binding signal,ELF3,"1 fold enrichment (6-mer frequency, TF over GST control)"
same,binding signal,CRX,"1.34 fold enrichment (6-mer frequency, TF over GST control)"
same,binding signal,ETV3L,"1 fold enrichment (6-mer frequency, TF over GST control)"
